# Measured values as given in PubChem BioAssay.
# Several values for one entry are separate records, joined by “and”; a condition that tells them apart may be missing. Equal values may be shown once. Activity calls are given as the source filed them. Unless noted, no rule for the calls is given here.
# Experiments:
# [1] = tested on: Hepatitis C virus NS3 helicase; test: blockers of NS3h binding to ssDNA – biochemical, fluorescence polarization, LOPAC1280 library, primary screen (AID 687035; in the data active = inhibition above about 37%); conditions: Purified HCV NS3 helicase, Cy5-dT15 ssDNA binding fluorescence polarization; stronger effect = higher value; concentration not given here
# [2] = compounds altering Cy5-DNA-NS3h complex signal – biochemical, LOPAC1280, artefact control for HCV NS3 helicase inhibitor project (AID 687037); conditions: Cy5-DNA-NS3h complex fluorescence interference counterscreen
# [3] = Wnt pathway potentiators raising nuclear beta-catenin – imaging, WNT3A-conditioned medium, mouse C2C12, NPC library, primary screen (AID 1117326; in the data active = nuclear beta-catenin stimulation mostly above about 4.2%, no sharp cut-off; inactive = mostly below about 10%); conditions: stronger effect = higher value
# [4] = stimulators of insulin release from INS-1E, primary screen, cell-based, 5 mM glucose, NPC library (AID 1117329;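 active = compound raises insulin release from rat beta cells at 5 mM glucose, no numeric limit stated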); conditions: rat INS-1E insulin secretion, at 10 µM, stronger effect = higher value
# [5] = growth inhibition of GSK3B-pretreated HCT116 cells – cell-based, CellTiter-Glo, 0.2 to 20 µM (AID 1117336;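 active = compounds lowering colon cancer cell viability after pretreatment blocking the GSK3B kinase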); conditions: HCT116 viability after GSK3B inhibitor, at 20 µM, stronger effect = higher value
# [6] = inhibition of endothelial tube formation, primary screen, imaging, VEGF stimulated, CD31 staining, tube area, NPC library (AID 1117340;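 active = compound that reduces growth-factor-driven endothelial tube area in a mixed cell culture, no cutoff stated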); conditions: VEGF-stimulated ADSC/ECFC co-culture, at 10 µM, stronger effect = higher value
# [7] = GLP1 release stimulators, primary, NCI-H716, NPC library (AID 1117341;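 active = compound raises GLP1 secretion from the human gut endocrine cells, with no numeric limit stated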); conditions: NCI-H716 cells, at 10 µM, stronger effect = higher value
# [8] = HCT116 colon cancer cell growth inhibition, primary screen, CellTiter-Glo luminescence, NPC library (AID 1117342;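 active = compounds that lower survival of HCT116 colon cancer cells in the luminescence readout, no numeric limit stated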); conditions: at 20 µM (top of the series)
# [9] = reduced SW480 viability measured with CellTiter-Glo, NPC library, primary (AID 1117343;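 active = compounds that lower viability of the colon cancer cells in the luminescence readout, with no numeric limit stated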); conditions: CellTiter-Glo luminescence; at 20 µM (top of the series)
# [10] = NPC library primary testing for decreased DLD-1 cell viability via CellTiter-Glo (AID 1117346;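 active = compounds that lower survival of DLD-1 colon cancer cells in the luminescence readout, no cutoff given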); conditions: DLD-1 viability, CellTiter-Glo luminescence; at 20 µM (top of the series)
# [11] = target: 6-phosphogluconate dehydrogenase, decarboxylating (Homo sapiens) (UniProt P52209); test: inhibition of human phosphogluconate dehydrogenase – biochemical, recombinant enzyme, NADPH absorbance, primary screen (AID 1159550;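 active = at least 20% inhibition of 6-phosphogluconate dehydrogenase activity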); conditions: recombinant 6PGD, NADPH absorbance 341 nm; at 10 µM; stronger effect = higher value
# Sequence of 6-phosphogluconate dehydrogenase, decarboxylating (Homo sapiens) (P52209 whole entry, looked up): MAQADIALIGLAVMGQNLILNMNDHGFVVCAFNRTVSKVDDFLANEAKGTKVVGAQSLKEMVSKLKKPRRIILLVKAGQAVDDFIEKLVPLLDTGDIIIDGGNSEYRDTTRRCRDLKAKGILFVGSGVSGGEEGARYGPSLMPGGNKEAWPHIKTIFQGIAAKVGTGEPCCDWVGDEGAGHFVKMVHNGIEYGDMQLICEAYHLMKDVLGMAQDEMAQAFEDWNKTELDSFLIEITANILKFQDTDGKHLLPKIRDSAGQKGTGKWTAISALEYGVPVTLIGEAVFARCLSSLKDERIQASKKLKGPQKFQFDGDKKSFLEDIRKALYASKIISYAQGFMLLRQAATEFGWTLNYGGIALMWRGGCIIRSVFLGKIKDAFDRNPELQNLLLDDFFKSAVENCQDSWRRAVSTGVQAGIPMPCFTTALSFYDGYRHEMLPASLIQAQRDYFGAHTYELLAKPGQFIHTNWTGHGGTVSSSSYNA
# [12] = signal quenchers or enhancers, Cy5 substrate/SSB – biochemical, NIH Clinical Collection, E. coli SSB, artefact control for HCV NS3 helicase inhibitor project (AID 743268); conditions: Cy5-oligo bound E. coli SSB, fluorescence interference
# [13] = tested on: Hepatitis C virus NS3 helicase; test: blockers of NS3h binding to DNA – biochemical, fluorescence polarization, NIH Clinical Collection, primary screen (AID 743270); conditions: NS3 helicase binding to Cy5-dT15 DNA, stronger effect = higher value, concentration not given here
# [14] = target: Single-stranded DNA-binding protein (Escherichia coli (strain K12)) (UniProt P0AGE0); test: SSB-ssDNA binding inhibitors – biochemical, fluorescence polarization, NIH Clinical Collection, counter-screen for HCV NS3 helicase inhibitor project (AID 743271; in the data active = inhibition above about 28%); conditions: E. coli SSB-DNA binding, stronger effect = higher value, concentration not given here
# [15] = compounds distorting NS3 helicase fluorescence signal – biochemical, NIH Clinical Collection, artefact control for HCV NS3 helicase inhibitor project (AID 743272); conditions: fluorescence interference counterscreen, HCV NS3 helicase assay; stronger effect = lower value;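 also: HCV NS3 helicase with a Cy5 labelled single stranded DNA probe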
# [16] = tested on: Neuropilin-2 / VEGF-C interaction (human); test: small molecules blocking Neuropilin-2/VEGF-C interaction – biochemical, microplate binding format, z-score (AID 743281); conditions: microplate NRP2/VEGF-C binding assay; stronger effect = lower value
# [17] = P. berghei load reduction in hepatocytes – cell-based, HepG2, luciferase luminescence, HepG2 viability, primary screen (AID 624349; in the data active = parasite load remaining mostly below about 12%, no sharp cut-off; inactive = mostly above about 10%;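 also: 100% = mean of DMSO negative control wells on the same plate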); conditions: P. berghei liver stage in HepG2, luciferase luminescence, concentration not given here; parasite load remaining: stronger effect = lower value; viability: measured here: HepG2 viability without parasites
SMILES,inhibition [1],fluorescence ratio (interference) [2],nuclear beta-catenin stimulation ([3]; at 10 µM),"nuclear beta-catenin stimulation ([3]; stimulation, at 2 µM)",insulin secretion stimulation [4],viability decrease [5],tube area decrease [6],GLP1 secretion stimulation [7],inhibition of viability [8],viability decrease (inhibition) [9],viability decrease (inhibition) [10],inhibition [11],fluorescence ratio [12],inhibition [13],inhibition [14],fluorescence ratio [15],z-score [16],parasite load remaining [17],viability [17]
O=c1c(-c2ccc(O)cc2)coc2cc(O)cc(O)c12,-1% (inactive),1 (inactive),8.6% (inactive),-1.1%,0.8% (inactive),36.1% (inactive),54.6% (active),7% (inactive),-0.9% (inactive),94.1% (active),8.45% (inactive),3.56% (inactive),–,–,–,–,–,–,–
CN(C)CCC(c1ccccc1)c1ccccn1 (centres undefined),-1% (inactive),0.9 (inactive),0.4% (inactive),1.1%,1.3% (inactive),-40.9% (inactive),1.9% (inactive),1.5% (inactive),3.55% (inactive),12.1% (inactive),-7.2% (inactive),-0.335% (inactive),–,–,–,–,–,–,–
NC(=O)c1ncn([C@@H]2O[C@H](CO)[C@@H](O)[C@H]2O)c1O,-3% (inactive),1 (inactive),3% (inactive),2.4%,-2.6% (inactive),-1.75% (inactive),3.8% (inactive),2.6% (inactive),-13.1% (inactive),2.7% (inactive),4.7% (inactive),1.32% (inactive),–,–,–,–,–,–,–
CC[N+](CC)(CC)CCOc1cccc(OCC[N+](CC)(CC)CC)c1OCC[N+](CC)(CC)CC,-2% (inactive),1 (inactive),-0.5% (inactive),-1.4%,-1.3% (inactive),-8.1% (inactive),-2.2% (inactive),1.9% (inactive),8.8% (inactive),-6.2% (inactive),-5.3% (inactive),7.66% (inactive),–,–,–,–,–,–,–
C[C@](N)(Cc1ccc(O)cc1)C(=O)O,-1% (inactive),0.9 (inactive),-0.2% (inactive),4.5%,-0.1% (inactive),0.3% (inactive),-8.2% (inactive),1.3% (inactive),-15.1% (inactive),42.1% (inactive),-1.1% (inactive),-7.56% (inactive),–,–,–,–,–,–,–
CCCCNc1ccc(C(=O)OCCN(C)C)cc1,-2% (inactive),0.9 (inactive),9.2% (inactive),3.3%,0% (inactive),-26.9% (inactive),9.8% (inactive),0.3% (inactive),18% (inactive),47% (inactive),3.1% (inactive),-7.63% (inactive),–,–,–,–,–,–,–
Cc1ccccc1N1C(=O)c2cc(S(N)(=O)=O)c(Cl)cc2NC1C (centres undefined),1% (inactive),1 (inactive),-0.4% (inactive),1.1%,1.1% (inactive),-5.6% (inactive),-5.3% (inactive),-1.9% (inactive),0.8% (inactive),-18.3% (inactive),-5.3% (inactive),-11.8% (inactive),–,–,–,–,–,–,–
CNC[C@H](O)c1ccc(O)c(O)c1,-5% (inactive),1 (inactive),0.3% (inactive),0.2%,-2.3% (inactive),31.1% (inactive),-5.3% (inactive),2.1% (inactive),-7.2% (inactive),64.8% (active),23.9% (inactive),-1.63% (inactive),–,–,–,–,–,–,–
Fc1ccc(C(c2ccc(F)cc2)N2CCN(C/C=C/c3ccccc3)CC2)cc1,-1% (inactive),1 (inactive),1.1% (inactive),-2.5%,2.65% (inactive),108% (active),21.4% (inactive),0.7% (inactive),107% (active),125% (active),99.7% (active),16.5% (inactive),–,–,–,–,–,–,–
COCCc1ccc(OCC(O)CNC(C)C)cc1 (centres undefined),1% (inactive),1 (inactive),0.8% (inactive),1.6%,5.6% (inactive),-27.4% (inactive),-8.1% (inactive),-3.5% (inactive),12.1% (inactive),17.2% (inactive),-6.3% (inactive),-13.3% (inactive),–,–,–,–,–,–,–
CCN(CC)CCNC(=O)c1cc(S(C)(=O)=O)ccc1OC,-3% (inactive),0.9 (inactive),1.9% (inactive),0.2%,0.1% (inactive),-23.6% (inactive),12% (inactive),0.7% (inactive),1.13% (inactive),10.9% (inactive),-4.3% (inactive),-8.37% (inactive),–,–,–,–,–,–,–
COc1ccc(CN(CCN(C)C)c2ccccn2)cc1,3% (inactive),1 (inactive),0.1% (inactive),7.7%,68.9% (active),3.3% (inactive),14.4% (inactive),1.2% (inactive),-7.7% (inactive),22.5% (inactive),-34.8% (inactive),4.83% (inactive),–,–,–,–,–,–,–
CCn1cc(C(=O)O)c(=O)c2cc3c(cc21)OCO3,-1% (inactive),1 (inactive),0.2% (inactive),0.8%,-1.3% (inactive),-16% (inactive),12.1% (inactive),-1.5% (inactive),-19.5% (inactive),8.3% (inactive),7.15% (inactive),15.6% (inactive),–,–,–,–,–,–,–
NC(N)=Nc1nc(CSCC/C(N)=N/S(N)(=O)=O)cs1,–,–,0.9% (inactive),-1.4%,2.8% (inactive),6.7% (inactive),6.4% (inactive),1.4% (inactive),-8.7% (inactive),0.7% (inactive),-10.3% (inactive),5.97% (inactive),0.96 (inactive),3.56% (inactive),6.83% (inactive),0.9 (inactive),-0.254 (inactive),–,–
O=C1NCC2(CCN(CCc3ccccc3)CC2)O1,-3% (inactive),1 (inactive),0.4% (inactive),1.5%,-0.9% (inactive),1.6% (inactive),18.6% (inactive),0% (inactive),8.9% (inactive),48% (inactive),-32.8% (inactive),13.7% (inactive),–,–,–,–,–,–,–
CCn1cc(C(=O)O)c(=O)c2cc(F)c(N3CCNC(C)C3)c(F)c21 (centres undefined),-1% (inactive),1 (inactive),1.8% (inactive),1.2%,1.7% (inactive),15.3% (inactive),-13.3% (inactive),-0.4% (inactive),0.55% (inactive),-10.7% (inactive),-20.1% (inactive),-3.66% (inactive),–,–,–,–,–,–,–
COc1ccc(CCN(C)CCCC(C#N)(c2ccc(OC)c(OC)c2)C(C)C)cc1OC (centres undefined),-3% (inactive),1 (inactive),0.2% (inactive),0.5%,6.3% (inactive),-4.2% (inactive),-13.1% (inactive),-4% (inactive),27.3% (inactive),20.2% (inactive),-13.8% (inactive),10.8% (inactive),–,–,–,–,–,–,–
NC(Cc1ccc(Cl)cc1)C(=O)O (centres undefined),-3% (inactive),1 (inactive),1.4% (inactive),2.1%,-1.3% (inactive),-0.7% (inactive),-8.9% (inactive),0.5% (inactive),-7.8% (inactive),13.2% (inactive),-6.55% (inactive),5.29% (inactive),–,–,–,–,–,–,–
CN1CCN(C2=Nc3ccccc3Oc3ccc(Cl)cc32)CC1,-3% (inactive),1 (inactive),1.4% (inactive),-0.5%,0.1% (inactive),-29.5% (inactive),43.3% (active),1.6% (inactive),30.1% (inactive),107% (active),85% (active),-14% (inactive),0.97 (inactive),1.19% (inactive),2.21% (inactive),0.92 (inactive),-0.0658 (inactive),–,–
Cc1ncc([N+](=O)[O-])n1CCO,–,–,-0.2% (inactive),0.7%,-1.4% (inactive),55.6% (active),-14.9% (inactive),-0.3% (inactive),18.5% (inactive),75.1% (active),55% (active),-20.7% (inactive),0.95 (inactive),-2.77% (inactive),4.52% (inactive),0.88 (inactive),-0.317 (inactive),–,–
COc1ncnc(NS(=O)(=O)c2ccc(N)cc2)c1OC,–,–,4.7% (inactive),3.5%,0.1% (inactive),-6.5% (inactive),-10.7% (inactive),8.3% (inactive),-1.93% (inactive),-16.8% (inactive),-22.2% (inactive),–,–,–,–,–,–,74.2% (inactive) and 31.5% (inactive) and 37.8% (inactive),68.7% and 97% and 73.5%
CCc1c(C)[nH]c2c1C(=O)C(CN1CCOCC1)CC2 (centres undefined),-4% (inactive),0.9 (inactive),-1.2% (inactive),-0.2%,1.8% (inactive),2.2% (inactive),-10.5% (inactive),5.2% (inactive),-24.1% (inactive),-3.8% (inactive),-11% (inactive),–,1.09 (inactive),-1.36% (inactive),1.81% (inactive),1.01 (inactive),–,36.3% (inactive) and 102% (inactive),89.9% and 75.4%
Brc1c(NC2=NCCN2)ccc2nccnc12,-3% (inactive),1 (inactive),0.3% (inactive),-0.6%,0.4% (inactive),27% (inactive),-5.2% (inactive),-3.1% (inactive),15.1% (inactive),7.7% (inactive),-3.7% (inactive),–,1.04 (inactive),-5.91% (inactive),-3.53% (inactive),0.99 (inactive),–,54.7% (inactive),94.9%
NS(=O)(=O)c1cc2c(cc1Cl)NC(C1CC3C=CC1C3)NS2(=O)=O (centres undefined),-1% (inactive),1 (inactive),0.8% (inactive),0%,-1% (inactive),-17% (inactive),2.9% (inactive),-2.5% (inactive),-8.27% (inactive),8.9% (inactive),-15.4% (inactive),–,–,–,–,–,–,56.1% (inactive),133%
